# Measurements reported in PubChem BioAssay AID430 (Sanford-Burnham Center for Chemical Genomics, 2006).
# The campaign covered roughly 63,000 compounds. About 1,100 (1.7%) were called active. This is one part of a sample in which actives are shown more often than they occur. Results with a measured potency or affinity are listed apart. Unmarked numbers belong to inactive results. No stated cut-off is given here; in the data, active means cytotoxicity above about 50%; inactive means the rest.
# Experiment: cytotoxicity in HPDE-C7 cells, cell-based, fluorescence, HTS (AID 430);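 further: cells exposed to compound for 48 hours before viability readout; 0% = vehicle and 100% = reference cytotoxic drug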
# Conditions: HPDE-C7 pancreatic duct cells viability, at 10 µM, hits give high values
row,Structure (SMILES),cytotoxicity
1,COc1ccccc1-n1c(SCC(=O)NC(C)(C)C)nnc1-c1ccco1,3.2%
2,COc1cccc(C2/C(=C(\O)c3ccc(OC)c(OC)c3)C(=O)C(=O)N2c2cc(C)on2)c1 (stereo not drawn),20.9%
3,Cc1oc(-c2ccc(F)cc2)cc1-c1nn2c(-c3ccco3)nnc2s1,-18%
4,Cn1c(=O)c2c(nc(N3CCCCCC3)n2CC(O)COc2ccccc2)n(C)c1=O (stereo not drawn),3.5%
5,Cc1ccc(CC2(O)CC(C)N(C)CC2C)c(C)c1 (stereo not drawn),0.1%
6,CCOc1ccccc1NC(=O)CSc1nnc(CNC(=O)c2ccco2)o1,6.4%
7,Cc1ccnc(NS(=O)(=O)c2ccc(NS(=O)(=O)Cc3ccccc3)cc2)n1,-21.7%
8,CCOCCOC(=O)c1[nH]c2c(c1C)C(=O)CC(c1ccc(N(C)C)cc1)C2 (stereo not drawn),-3.3%
9,O=C(NCc1ccc(F)cc1)c1noc2c1CCCC2,-10.3%
10,O=C(O)CSc1nnc(-c2ccccc2)o1,0.1%
11,CCOC(=O)CCn1nc(-c2ccccc2)cc1N,-7.8%
12,Cc1nc(NC(=O)C2CC2)sc1C(=O)N1CCCCC1,11.8%
13,Cc1cc2cc(CN(C(=O)C3CC3)C3CCCC3)c3nnnn3c2cc1C,-22.1%
14,NC(=O)c1ccccc1NS(=O)(=O)Cc1ccc(Cl)cc1,0%
15,CCCCOC(=O)CSc1nc(N)c(C#N)c(-c2ccc(OC)cc2)c1C#N,-16%
16,O=C(c1ccco1)N1c2ccccc2Sc2ccccc21,4.4%
17,O=C(Cn1cnc2ccccc2c1=O)c1ccc2c(c1)OCCO2,-6.3%
18,CCOC(=O)C1=C(CSc2nc(C)ccc2C#N)OC(N)=C(C#N)C1c1cccc(OC)c1OC (stereo not drawn),59.3% (active)
19,Cc1ccc(Cl)cc1NC(=O)Cn1cccc1,-2.6%
20,COc1ccc(C2c3c(oc4c(C)cc(C)cc4c3=O)C(=O)N2Cc2cccnc2)cc1OC (stereo not drawn),43.3%
21,COc1cccc(Oc2cn[nH]c2-c2ccc(O)cc2O)c1,36%
22,COc1ccccc1-c1cc(C(=O)Nc2ccc(F)cc2F)no1,-11.9%
23,NS(=O)(=O)c1ccc(NC(=O)CSC2CCCCC2)cc1,-4.6%
24,CCN1CCN(c2nc(-c3cccnc3)nc3ccccc23)CC1,-27.8%
25,COC(=O)CCC(=O)Nc1sc2c(c1C#N)CCCC2,-8%
26,Cc1ccc(NC(=O)Cn2c(C)cc(C)c(C#N)c2=O)c(Cl)c1,-6.5%
27,CCC(=O)Nc1ccc2c(c1)ncn2-c1ccccc1OC,-35.6%
28,Oc1cccc2ccc(Nc3ccccn3)nc12,119% (active)
